Potency data for 26 molecules are collected here from PubChem BioAssay AID720540 (National Center for Advancing Translational Sciences (NCATS), 2013).

Screen size: about 1,300 compounds; about 460 (35%) were called active. About 39% were inconclusive and are not listed. Calls follow the shape of the dose curve; as a rule, active = well fitted inhibition curve with a large enough effect; inconclusive = small, poorly fitted or top-dose-only effect; inactive = flat fitted curve, though single readings scatter. The list shows a part of the results.
Potency is read from the fitted curve at half-maximal effect.

Sequence of Protein phosphatase EYA2 (Homo sapiens) (O00167 whole entry, looked up): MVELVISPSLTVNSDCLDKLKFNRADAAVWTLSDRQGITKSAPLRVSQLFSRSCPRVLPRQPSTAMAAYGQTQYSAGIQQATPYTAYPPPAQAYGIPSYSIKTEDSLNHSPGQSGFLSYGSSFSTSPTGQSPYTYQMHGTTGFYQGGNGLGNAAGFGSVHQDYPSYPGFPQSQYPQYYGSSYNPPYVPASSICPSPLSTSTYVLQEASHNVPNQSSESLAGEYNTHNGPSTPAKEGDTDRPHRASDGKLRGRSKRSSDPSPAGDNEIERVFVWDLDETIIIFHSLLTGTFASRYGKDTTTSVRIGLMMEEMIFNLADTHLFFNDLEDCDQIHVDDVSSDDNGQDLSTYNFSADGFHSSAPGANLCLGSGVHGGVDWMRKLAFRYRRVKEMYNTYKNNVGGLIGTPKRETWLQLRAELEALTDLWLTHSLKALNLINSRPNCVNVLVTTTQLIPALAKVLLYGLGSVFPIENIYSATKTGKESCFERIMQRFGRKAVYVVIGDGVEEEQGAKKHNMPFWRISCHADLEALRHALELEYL

For the assay, the target named is Protein phosphatase EYA2 (Homo sapiens) (UniProt O00167). The experiment in a line: qHTS for Inhibitors of the Phosphatase Activity of Eya2: Confirmatory Assay for Cherry-picked Compounds. Also: nearly all actives have a fitted effect of over 65% in size. The note with it: purified EYA2 phosphatase activity, qHTS confirmation; series mostly up to 46.1 µM. Put shortly:
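Eya2 (0.2 uM working solution) preincubated 10 min at room temperature with compound in pH 7.5 HEPES buffer with MgCl2, BSA, DTT. OMFP added (50 uM working solution), 10 min more; fluorescence 485/525 nm, normalized to EGTA and DMSO.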
(In general: In qHTS, concentration-response curves come from the screen itself.)
On to `Cc1c(C(=O)O)cccc1-c1ccc(/C=C2\SC(=O)NC2=O)o1`, for which the Potency result was “inactive”.
The result for `O=C(O)c1c(Br)c(Br)c(Br)c(Br)c1C1c2ccc(O)cc2Oc2cc(O)ccc21` reads 1.35 µM (active); that for `CN(CCCc1cnc[nH]1)C(=S)NCCCN(Cc1ccc(Cl)cc1)c1ccc(Br)cn1`, 19 µM (active).
The result for `CS(=O)(=O)c1ccc2nc(NC(=O)c3ccccc3Cl)sc2c1` reads “inactive”; that for `CCCCn1nc(C(=O)Nc2ccc3c(c2)OCO3)c2ccccc2c1=O`, 12 µM (active); that for `O=C(O)c1ccc(Nc2nc(-c3ccccc3)nc3ccccc23)cc1`, 8.49 µM (active).
The figure for `O=C(CSc1nnc2c(n1)[nH]c1ccccc12)Nc1ccc(S(=O)(=O)Nc2ncccn2)cc1` is 5.36 µM (active); for `N[C@@H](Cc1cnc[nH]1)C(=O)Nc1ccc2ccccc2c1` it is 21.3 µM (active); for `Cc1ccc(O)c(C(=O)c2cnc3c(c2)c(-c2ccc(F)cc2)c(C#N)c(=O)n3C)c1` it is “inactive”.
Take `O=[N+]([O-])c1ccccc1/C=C\C=N\N1CCN(c2ccccc2)CC1`: the Potency is 9.53 µM (active).
With `CC(=O)Oc1ccccc1C(=O)Oc1ccc(/C=N/n2cnnc2)cc1`, the Potency is 16.9 µM (active).
Regarding `CCN(CC)c1ccc(N=Cc2cc(Br)ccc2O)cc1`, the Potency result is “inactive”.
The entry for `O=C(C1CCN(c2nnc(-n3cccc3)s2)CC1)N1CCOCC1` is “inactive”.
The figure for `O=C(C1=C(O)C(=O)N(c2nc3ccc(Cl)cc3s2)C1c1ccco1)c1ccco1` (stereo unspecified) is 16.9 µM (active); for `COc1ccc(-c2cn3c(C)c(C(=O)NCc4ccc5c(c4)OCO5)sc3n2)cc1` it is “inactive”; for `CCOc1ccc2c(c1)-c1c(ssc1=S)C(C)(C)N2C(=O)CSC1=NCCS1` it is 16.9 µM (active).
In the case of `O=[S+]([O-])([O-])c1ccc2c(c1)cc([S+](=O)([O-])[O-])c1nn(-c3ccc(/C=C/c4ccc(-n5nc6c([S+](=O)([O-])[O-])cc7cc([S+](=O)([O-])[O-])ccc7c6n5)cc4[S+](=O)([O-])[O-])c([S+](=O)([O-])[O-])c3)nc12`, the Potency was 6.75 µM (active).
The result for `CCOC(=O)c1c2ccc(OCC(=O)NN)cc2n2ccccc12` reads “inactive”; that for `COc1ccc(C2CC(c3ccccc3OC(=O)/C=C/c3ccccc3)=NN2C(C)=O)cc1` (stereo unspecified), 19 µM (active).
The figure for `COc1cc(OC)c(OC)cc1/C=C/c1nccc2ccccc12` is 7.57 µM (active).
The result for `O=C(Nc1ccc(Nc2ccccc2)cc1)c1ccc(Cl)cc1[N+](=O)[O-]` reads “inactive”; that for `COC(=O)c1ccc(CSc2ccc3nnc(-c4ccccn4)n3n2)o1`, 16.9 µM (active).
Regarding `O=C(O)c1ccc2c(=O)n3cc(C(=O)c4ccccc4O)cc(Cl)c3nc2c1`, the Potency was 15.1 µM (active).
Take `COCCN(Cc1cc2cc3c(cc2nc1Cl)OCO3)C(=O)Nc1ccc(OC)cc1`: the Potency entry was “inactive”.
`Cc1cc(C)c2nc(SCC(=O)N(C)C3CCS(=O)(=O)C3)cc(C)c2c1` (stereo unspecified): the Potency entry was “inactive”.
The figure for `CN1/C(=C\C=C2/SC(=S)NC2=O)C(C)(C)c2ccccc21` is 15.1 µM (active).
